Source: PubChem
DRD3 agonist = activates the human D3 dopamine receptor | P35462 | D3R DiscoveRx beta-arrestin cells, luminescence, 90 min | max activation, % | actives 0.58% (n = 410,000) | AID 652048; in the data active means max activation above about 30%
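Agonist-mode cell screen: cells plated at 1500/well and incubated overnight at 37 °C, then exposed to library compounds for 90 min at 37 °C. Detection reagent was added for 30–60 min at room temperature, and luminescence was read.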
D1 PAM = enhances dopamine response at the human D1 receptor. P21728. HEK293 TREx D1 cells, calcium flux, dopamine EC20 potentiation. potentiation, % at 10 µM. actives 0.036% (n = 360,000). AID 504651; in the data active means potentiation above about 30%
Target sequence (P21728 whole entry, looked up): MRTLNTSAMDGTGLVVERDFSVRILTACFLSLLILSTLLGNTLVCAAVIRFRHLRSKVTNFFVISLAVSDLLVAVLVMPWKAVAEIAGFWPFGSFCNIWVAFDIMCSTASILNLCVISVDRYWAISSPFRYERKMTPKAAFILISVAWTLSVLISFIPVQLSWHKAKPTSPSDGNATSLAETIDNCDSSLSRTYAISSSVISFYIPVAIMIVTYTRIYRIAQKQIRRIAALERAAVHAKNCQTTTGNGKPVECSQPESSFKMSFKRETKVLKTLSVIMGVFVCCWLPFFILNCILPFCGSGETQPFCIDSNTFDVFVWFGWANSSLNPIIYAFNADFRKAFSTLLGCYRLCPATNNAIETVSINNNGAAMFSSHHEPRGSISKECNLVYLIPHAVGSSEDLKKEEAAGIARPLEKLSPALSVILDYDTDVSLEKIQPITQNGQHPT
D1 agonist = activates the human D1 dopamine receptor | activation, % at 2 µM | P21728 | AID 504660 | HEK293 T-REx D1 cells, calcium flux, agonist mode | actives 1% (n = 360,000); in the data active means activation above about 30%
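Tetracycline-induced HEK293 TREx D1 cells, force-coupled to calcium signalling, were dye-loaded with a no-wash calcium kit. Compound was pin-added after a 10 s baseline. Fluorescence was read kinetically at 1 cycle/s for 180 s, with calcium rises flagged as agonism.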
D1 antag = antagonists of human D1 dopamine receptor. AID 504652. activity change, negative = inhibition, % at 10 µM. HEK293 TREx D1 cells, calcium flux, dopamine EC80; stronger effect = lower value. actives 3.2% (n = 360,000). P21728; in the data active means activity change below about -30%
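Kinetic fluorescence of a calcium dye serves as the read-out. D1-expressing Hek293 Trex cells, induced overnight at 30 C, are exposed to compound for 180 s before an EC80 dopamine addition, then read 180 s further.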
DRD3 antagonist = antagonists of human D3 dopamine receptor | max response, negative = inhibition, % | D3R cells, DiscoveRx beta-arrestin luminescence, antagonist mode; stronger effect = lower value | actives 2.5% (n = 360,000) | AID 652054 | P35462; in the data active means max response below about -50%; inconclusive means no clear call, values can overlap the other calls
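Cells expressing the human receptor were seeded at 1500 cells/well, incubated overnight at 37 degrees C in 5% CO2, then exposed to library compounds with dopamine controls for 90 minutes at 37 degrees C before luminescent detection.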
A number is an active result. In the library only some 6.1% were active in any assay of this set; here they are far more common.

`Cc1cc(C(=O)NCc2ccccc2Cl)n(-c2ccccc2)n1` gave DRD3 agonist inactive, D1 PAM inactive, D1 agonist inactive, D1 antag -37.7 and DRD3 antagonist inactive.
CC(=O)c1cc(NC(=O)c2ccc(C)cc2)c(=O)oc1/C=C/N(C)C was read as DRD3 agonist inactive, D1 PAM inactive, D1 agonist 34.2, D1 antag inactive and DRD3 antagonist inactive.
`CCOC(=O)c1cc(S(=O)(=O)NCc2ccc(Cl)cc2)[nH]n1` gave DRD3 agonist inactive, D1 PAM inactive, D1 agonist inactive and D1 antag -31.6.
O=C1Nc2ccc(Br)cc2C12NNc1ccccc1O2 (centres undefined) was read as DRD3 agonist inactive, D1 PAM inactive, D1 agonist 33, D1 antag inactive and DRD3 antagonist inactive.
CCN(CCCc1ccccc1)CCCc1ccccc1 was read as DRD3 agonist inactive, D1 PAM inactive, D1 agonist inactive, D1 antag inactive and DRD3 antagonist -96.
`CCOC(=O)c1sc2nc(C)nc(Nc3ccc(OC)cc3)c2c1C` gave DRD3 agonist inactive, D1 PAM inactive, D1 agonist inactive, D1 antag -30 and DRD3 antagonist inactive.
Screening Cc1ccc(S(=O)(=O)CCC(=O)OCC(=O)c2cc(C)ccc2C)cc1 returned DRD3 agonist inactive, D1 PAM inactive, D1 agonist inactive, D1 antag inactive and DRD3 antagonist inactive.
For Cc1ccc(OCc2nc(-c3cccnc3)no2)cc1C the results were DRD3 agonist inactive, D1 PAM inactive, D1 agonist inactive, D1 antag inactive and DRD3 antagonist inactive.
`O=[N+]([O-])c1ccc(N2CCN(C(=S)Nc3ccc(F)cc3F)CC2)cc1` gave DRD3 agonist inactive, D1 PAM inactive, D1 agonist inactive and DRD3 antagonist inactive.
Screening Cc1cccc(N2CCN(CC(O)COc3ccccc3Cl)CC2)c1 (centres undefined) returned DRD3 agonist inactive, D1 PAM inactive, D1 agonist inactive, D1 antag -33 and DRD3 antagonist -75.
`C=C1C(=C/C=C2\CCC[C@]3(C)[C@@H]([C@H](C)/C=C/[C@H](C)C(C)C)CC[C@@H]23)C[C@@H](O)C[C@@H]1O` gave DRD3 agonist inactive.
For Cc1cc2c(s1)c1cnn(Cc3ccc(F)cc3)c(=O)c1n2C the results were D1 PAM inactive, D1 agonist inactive and D1 antag inactive.
`CC(C)c1ccc(NC(=O)C(c2ccc3c(c2)OCO3)N2CCN(C(=O)c3ccco3)CC2)cc1` (centres undefined) gave DRD3 agonist inactive, D1 PAM inactive, D1 agonist inactive, D1 antag inactive and DRD3 antagonist inactive.
For CC(C)C(=O)N1c2nc(C(C)C)nn2C2(CCCCC2)[C@@H]2CCCC[C@@H]21 the results were DRD3 agonist inactive, D1 PAM inactive, D1 agonist inactive and D1 antag inactive.
O=C(CCCn1c(=O)c2ccccc2n(CC(=O)Nc2cccc(C(F)(F)F)c2)c1=O)NCc1ccc2c(c1)OCO2 was read as DRD3 agonist inactive, D1 PAM inactive, D1 agonist inactive and D1 antag inactive.
`COC(=O)c1c(C)oc2ccc(N(C(=O)c3ccncc3)S(=O)(=O)c3cc(C)ccc3C)cc12` gave DRD3 agonist inactive, D1 PAM inactive, D1 agonist inactive and D1 antag inactive.
`O=C(CN1CCN(Cc2ccc3c(c2)OCO3)CC1)Nc1cc(S(=O)(=O)N2CCCC2)ccc1Cl` gave DRD3 agonist inactive, D1 PAM inactive, D1 agonist inactive, D1 antag inactive and DRD3 antagonist inactive.
For CC(C)(C)NC(=O)Cn1nnc(-c2ccc(Cl)cc2)n1 the results were DRD3 agonist inactive, D1 PAM inactive, D1 agonist inactive, D1 antag inactive and DRD3 antagonist inactive.
`Cc1ccccc1NC(=O)c1ccc(CN2CC(=O)N3CCCCC3C2=O)cc1` (centres undefined) gave DRD3 agonist inactive, D1 PAM inactive, D1 agonist inactive, D1 antag -37.4 and DRD3 antagonist inactive.
`O=C(CNC(=O)C1CCCCC1)OC(C(=O)Nc1cc(C(F)(F)F)ccc1Cl)c1ccccc1` (centres undefined) gave D1 PAM inactive, D1 agonist inactive and D1 antag inactive.
Screening COC(=O)c1[nH]c2cccc(OC)c2c1NC(=O)CCN1CCC(C(N)=O)CC1 returned D1 PAM inactive, D1 agonist inactive and D1 antag inactive.
`C#CCN(C[C@@H]1[C@@H](OC(=O)NC2CCCC2)[C@@H](OC(=O)NC2CCCC2)Cn2c(=O)ccc(=O)n21)S(=O)(=O)c1ccc(C)cc1` gave DRD3 agonist inactive and DRD3 antagonist -64.0.
COC(=O)c1ccc(/C=C/c2nc3ccccc3c(=O)[nH]2)cc1 was read as DRD3 agonist inactive, D1 PAM inactive, D1 agonist inactive, D1 antag inactive and DRD3 antagonist inactive.
For COc1ccccc1CNC(=O)CCn1cnc2ccccc2c1=O the results were DRD3 agonist inactive, D1 PAM inactive, D1 agonist inactive and D1 antag inactive.
Screening NS(=O)(=O)c1ccc(Nc2nc(-c3cccc([N+](=O)[O-])c3)cs2)cc1 returned DRD3 agonist inactive, D1 PAM inactive, D1 agonist inactive, D1 antag -30.6 and DRD3 antagonist inactive.
`COc1ccccc1NC(=S)Nc1ccccn1` gave DRD3 agonist inactive, D1 PAM inactive, D1 agonist inactive, D1 antag inactive and DRD3 antagonist inactive.
`c1ccc(N2CCN(c3ncnc4[nH]ncc34)CC2)cc1` gave DRD3 agonist inactive, D1 PAM inactive, D1 agonist inactive and D1 antag -34.6.
O=C(NCCNc1ccc([N+](=O)[O-])cc1C(F)(F)F)c1ccccc1 was read as DRD3 agonist inactive, D1 PAM inactive, D1 agonist inactive, D1 antag -31 and DRD3 antagonist inactive.
For COc1cccc(Cc2nc3ccccc3nc2SCC(=O)N2CCc3ccccc32)c1 the results were DRD3 agonist inactive, D1 PAM inactive, D1 agonist inactive and D1 antag inactive.
For CC(O)(c1cccc(F)c1)c1nc(-c2ccccc2)cs1 (centres undefined) the results were DRD3 agonist inactive and DRD3 antagonist -89.
Screening CCc1ccccc1NC(=O)COC(=O)c1cn(CC)c2nc(C)ccc2c1=O returned DRD3 agonist inactive, D1 PAM inactive, D1 agonist inactive and D1 antag inactive.
COc1ccc2oc(C(=O)Nc3ccc(S(=O)(=O)N(C)C4CCN(C)CC4)cc3)c(C)c2c1 was read as DRD3 agonist inactive, D1 PAM inactive, D1 agonist 37, D1 antag -49 and DRD3 antagonist inactive.
`Cc1c(NC(=O)c2cc(-n3cnnc3)ccc2Cl)cccc1-c1nc2ccccc2o1` gave DRD3 agonist inactive, D1 PAM inactive, D1 agonist inactive, D1 antag -44 and DRD3 antagonist inactive.
